Assay results: PubChem BioAssay (Tox21)
Records with an inconclusive call do not appear. A call without a number means that no potency is given here. The source holds several records for some structures; these can differ, active in one and inactive in another. Active and inactive are the calls of the source. Calls come from the whole dose curve; as a rule, active = well fitted curve in the direction sought with a large enough effect in the repeat runs; inconclusive = weak or mixed curves; inactive = no such curve, though single readings can be large; an effect the other way counts as inactive or inconclusive.

Experiments:
[1] = qHTS RealTime-Glo MT Cell Viability Assay in HEK293 cells - 0 hour (AID 1224880); note: top concentration of the series differs between compounds; nearly all actives have a fitted effect of over 45% in size
Summary of the method: (§1)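 Luminescence, which tracks viable cell number through reduction of the prosubstrate to a NanoLuc substrate, was read over continuous 37 C culture. Cells (600/well) were premixed with reagent and rested 5 h before 23 nL of compound in DMSO was pinned.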

[2] = A CellTox Green Cytotoxicity Assay to monitor cytotoxicity in HEK293 cells - 32 hour (AID 1224881); note: nearly all actives have a fitted effect of over 40% in size
Summary of the method: (§2)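 Fluorescence from a DNA-binding dye excluded by viable cells was measured repeatedly in the same HEK293 wells (600 cells/well) during continuous compound exposure at 37 C. Each assay gives one read point: 0, 8, 16, 24, 32 or 40 h.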

[3] = A CellTox Green Cytotoxicity Assay to monitor cytotoxicity in HepG2 cells - 0 hour (AID 1224882); note: nearly all actives have a fitted effect of over 35% in size; note: potency is the fitted concentration of half-maximal effect
Summary of the method: (§3)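 Real-time cytotoxicity: fluorescence of a cell-impermeant cyanine dye binding DNA of dead HepG2 cells, measured repeatedly (0–40 h) during compound exposure at 37 C. Cells seeded 600/well with reagent, dosed after 5 h.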

[4] = A CellTox Green Cytotoxicity Assay to monitor cytotoxicity in HepG2 cells - 32 hour (AID 1224883); note: nearly all actives have a fitted effect of over 50% in size; note: potency is the fitted concentration of half-maximal effect
Summary of the method: as §3

[5] = qHTS RealTime-Glo MT Cell Viability Assay in HepG2 cells - 16 hour (AID 1224885); note: nearly all actives have a fitted effect of over 50% in size
Summary of the method: (§4)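 Real-time, nonlytic viability: 600 HepG2 cells/well mixed with NanoLuc enzyme plus prosubstrate; 5 h settle, compound (DMSO) added by pintool; luminescence monitored over 40 h at 37 C.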

[6] = qHTS RealTime-Glo MT Cell Viability Assay in HEK293 cells - 24 hour (AID 1224886); note: top concentration of the series differs between compounds; nearly all actives have a fitted effect of over 50% in size
Summary of the method: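 Cells + reagent dispensed (600 cells/well, HEK293) → 5 h at 37 C/5% CO2 → 23 nL compound in DMSO pinned → 40 h at 37 C → luminescence read at 0, 8, 16, 24, 32, 40 h.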

[7] = qHTS RealTime-Glo MT Cell Viability Assay in HEK293 cells - 8 hour (AID 1224887); note: top concentration of the series differs between compounds; nearly all actives have a fitted effect of over 50% in size
Summary of the method: as §1

[8] = A CellTox Green Cytotoxicity Assay to monitor cytotoxicity in HEK293 cells - 16 hour (AID 1224888); note: nearly all actives have a fitted effect of over 35% in size
Summary of the method: as §2

[9] = qHTS RealTime-Glo MT Cell Viability Assay in HepG2 cells - 0 hour (AID 1224889); note: nearly all actives have a fitted effect of over 50% in size
Summary of the method: as §4

[10] = A CellTox Green Cytotoxicity Assay to monitor cytotoxicity in HEK293 cells - 8 hour (AID 1224884); note: nearly all actives have a fitted effect of over 35% in size
Summary of the method: as §2

Structure (SMILES)	outcome [1]	Potency [2]	Potency [3]	Potency [4]	outcome [5]	outcome [6]	outcome [7]	Potency [8]	outcome [9]	Potency [10]
CCCCC(CC)C(=O)Cl (stereo unspecified)	inactive	inactive	inactive	inactive	inactive	inactive	inactive	inactive	inactive	–
N#CN=C(N)N	inactive	inactive	inactive	inactive	inactive	inactive	inactive	–	inactive	inactive
CCCOC(=O)c1ccccc1C(=O)OCCC	inactive	inactive	inactive	inactive	inactive	inactive	inactive	inactive	inactive	–
CNCC(O)c1ccc(O)cc1 (stereo unspecified)	inactive	inactive	inactive	inactive	inactive	inactive	inactive	–	inactive	inactive
C=CC#N	inactive	inactive	inactive	inactive	inactive	inactive	inactive	–	inactive	inactive
O=C(O)CCCc1ccc(N(CCCl)CCCl)cc1	inactive	inactive	inactive	inactive	inactive	inactive	inactive	inactive	inactive	–
Cc1ccc(N)cc1	inactive	inactive	inactive	inactive	inactive	inactive	inactive	–	inactive	inactive
CNC(=O)O/N=C/C(C)(C)S(C)=O (stereo unspecified)	inactive	inactive	inactive	inactive	inactive	inactive	inactive	–	inactive	inactive
CNC(=O)O/N=C/C(C)(C)S(C)(=O)=O	inactive	inactive	inactive	inactive	inactive	inactive	inactive	–	inactive	inactive
ClC(Cl)c1ccccc1	inactive	inactive	inactive	inactive	inactive	inactive	inactive	–	inactive	inactive
CN(C)NC(=O)CCC(=O)O	inactive	inactive	inactive	inactive	inactive	inactive	inactive	inactive	inactive	–
COS(=O)(=O)OC	inactive	inactive	inactive	inactive	inactive	inactive	inactive	–	inactive	inactive
CC(C)CCCCCCOC(=O)c1ccccc1C(=O)OCCCCCCC(C)C	inactive	inactive	inactive	inactive	inactive	inactive	inactive	–	inactive	inactive
N#Cc1ccccn1	inactive	inactive	inactive	inactive	inactive	inactive	inactive	–	inactive	inactive
Cc1ccccc1N	inactive	inactive	inactive	inactive	inactive	inactive	inactive	–	inactive	inactive
CNc1cnn(-c2cccc(C(F)(F)F)c2)c(=O)c1Cl	inactive	inactive	inactive	inactive	inactive	inactive	inactive	inactive	inactive	–
OC[C@@H](O)[C@H]1O[C@@H]2O[C@H](C(Cl)(Cl)Cl)O[C@@H]2[C@H]1O	inactive	inactive	inactive	inactive	inactive	inactive	inactive	inactive	inactive	–
[N-]=[N+]=CC(=O)OC[C@H](N)C(=O)O	inactive	inactive	34.7 µM (active) and inactive	38.9 µM (active) and inactive	inactive	inactive	inactive	–	inactive	–
C[C@H]1C(=O)O[C@@H]2CCN3CC=C(COC(=O)[C@](C)(O)[C@]1(C)O)[C@H]23	inactive	inactive	inactive	inactive	inactive	inactive	inactive	–	inactive	–
Cl[C@H]1OCCO[C@@H]1Cl	inactive	inactive	inactive	inactive	inactive	inactive	inactive	–	inactive	–
Cc1cccc(C)c1NC(=O)CN1CCCC1=O	inactive	inactive	inactive	inactive	inactive	inactive	inactive	–	inactive	–
Cc1ccc(N=C=O)cc1N=C=O	inactive	inactive	inactive	inactive	inactive	inactive	inactive	inactive	inactive	–
CN1C(=O)CCS(=O)(=O)C1c1ccc(Cl)cc1 (stereo unspecified)	inactive	inactive	inactive	inactive	inactive	inactive	inactive	–	inactive	–
N#Cc1cccc(C#N)c1	inactive	inactive	inactive	inactive	inactive	inactive	inactive	inactive	inactive	–
